Shown are actives, neighbours in structure and some others; about 19% of the full set was active somewhere.
HT1080-NT tox = kills 2HG-producing HT-1080-NT fibrosarcoma cells. 1.6% of 360,000 active. HT-1080-NT fibrosarcoma viability, CellTiter-Glo ATP luminescence, 48 h. Potency, µM (top dose mostly 46.1 µM), usual class: cytotoxic;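 also: NT is the 2HG producing partner of a matched IDH1 knockdown line; nearly all actives have a fitted effect of over 55% in size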
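A 48-hour cytotoxicity screen used HT-1080-NT cells plated 2 hours before compound delivery. ATP-based CellTiter-Glo luminescence measured viability, normalized to DMSO and no-cell controls.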
HT1080 IDH1KD tx = kills HT-1080 cells with IDH1 knockdown. HT-1080 IDH1 knockdown viability, ATP luminescence, 48 h. Potency, µM (highest dose often 46.1 µM), hits mostly cytotoxic. 2% of 360,000 active. AID 686971
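IDH1KD HT-1080 cells, 750/well, RPMI + 5% FBS; compound pinned after 2 h settling; 48 h, 37 °C; CellTiter-Glo luminescence; % activity normalised to DMSO and no-cell wells; curves fitted, classed by r2 and efficacy.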
KB-3-1 tox = KB-3-1 parental cell cytotoxicity; KB-3-1 viability, CellTiter-Glo ATP luminescence, 72 h; Potency, µM (titrated, usually from 46.1 µM), hits mostly cytotoxic; 1.4% of 400,000 active; also: nearly all actives have a fitted effect of over 60% in size
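Multi-concentration cytotoxicity screen in KB-3-1 cells grown in DMEM lacking phenol red with 10% FBS. After 72 h at 37 °C with compound, ATP-dependent luminescence was recorded.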
TDP1 cell CPT = DT40-hTDP1 cell growth loss with CPT. AID 686979. Potency, µM (highest dose often 46.2 µM), hits mostly inhibitors. 12% of 420,000 active. chicken DT40 Tdp1-/-;hTDP1 cells + 20 nM CPT, ATP luminescence, 48 h; also: nearly all actives have a fitted effect of over 55% in size
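Chicken DT40 Tdp1-/- cells stably complemented with human TDP1 were seeded at 400 cells/well in medium containing 20 nM camptothecin, exposed to pin-transferred compounds, and grown at 37 °C for at least 48 hr. Viability was read as ATP luminescence.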
TDP1 cell noCPT = qHTS for Inhibitors of human tyrosyl-DNA phosphodiesterase 1 (TDP1): qHTS in cells in absence of CPT; AID 686978, 2013; 15% of 420,000 active; DT40 Tdp1-/- hTDP1 cells, no CPT, ATP luminescence, 48 h; Potency, µM (doses to about 46.2 µM), hits mostly inhibitors; also: nearly all actives have a fitted effect of over 55% in size
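Growth of hTDP1-complemented DT40 Tdp1-knockout cells is measured by ATP luminescence after at least 48 hr compound exposure at 37 °C, with DMSO substituting for the 20 nM CPT used in the parallel screen.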
KB-V1 cytotox = KB-V1 MDR subline cytotoxicity | KB-V1 MDR cells viability, CellTiter-Glo, 72 h | Potency, µM (titrated, usually from 46.1 µM), most hits filed as cytotoxic | 3.4% of 400,000 active | AID 1347076; also: nearly all actives have a fitted effect of over 60% in size
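KB-V1, DMEM (no phenol red) + 10% FBS; cpd pin-transferred, titration series; 72 h, 37 degrees C; CellTiter-Glo, luminescence. Data normalized, curve-fit.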
A number is an active result; n = inactive; u = inconclusive; x = no result shown; ! = a repeat was not active; [ ] = another dose, or the depositor's remark. Calls follow the shape of the dose curve; as a rule, active = well fitted curve in the direction sought with a large enough effect; inconclusive = small, poorly fitted or top-dose-only effect, or another doubt; inactive = no such curve, though single readings can be large; an effect the other way counts as inactive or inconclusive.

SMILES	HT1080-NT tox	HT1080 IDH1KD tx	KB-3-1 tox	TDP1 cell CPT	TDP1 cell noCPT	KB-V1 cytotox
COC(=O)[C@]12CCCCC=C1N(Cc1ccc(Cl)cc1Cl)C(=O)[C@H](CC(=O)N1CCCC1)C2	u	u	n	u	u	n
O=[N+]([O-])c1ccc(C(O)CN2CCN(Cc3ccccc3)CC2)cc1 (stereo not given)	n	n	n	n	n	n
O=C(N1CCN(c2ccc(F)cc2)CC1)C1(c2cccs2)CCOCC1	n	n	n	n	u	23.1µM
COc1ccc(C/C(C)=N/NC(=O)c2cccnc2)cc1	n	n	n	n	n	n
COc1cccc(NC(=O)Cn2c(=O)n(CCc3cccc(C)c3)c(=O)c3ccccc32)c1	x	x	n	n	n	n
O=C(Nc1ccc2oc(-c3cccnc3)nc2c1)c1cc2ccccc2o1	n	n	n	u	n	n
CCCCC[C@H]1CN(C2CCCCC2)C(=O)[C@@H]1CC(=O)NCc1ccccc1	n	n	u	11.2µM	12.6µM!	u
CC1(C)CCc2cc(O)ccc2O1	n	n	x	n	n	x
CCCOc1ccc(F)cc1-c1cc(C(=O)NCc2cccs2)[nH]n1	n	n	n	23µM	7.3µM	u
CC(C)CN(C(=O)c1ccc(-n2cncn2)c([N+](=O)[O-])c1)C1CCS(=O)(=O)C1 (stereo not given)	n	n	n	n	n	n
CCc1c(C)nc2ncnn2c1N1CCCC(C(=O)NCCc2ccccc2)C1 (stereo not given)	n	u	u	u	20.6µM	13µM
O=C(CSc1nnc(-c2cnccn2)n1Cc1ccco1)c1ccc(Cl)cc1	n	n	n	23.1µM	u	n
Cc1ccc(SCC(=O)NCc2ccc(F)cc2)cc1	n	n	n	n	n	n
Cc1cc(O)ccc1-c1cccc2nccn12	n	n	n	n	n	n
CCCCCOc1ccc(C(=O)N(Cc2ccccc2)C2CCS(=O)(=O)C2)cc1 (stereo not given)	x	x	x	u	21µM	x
COc1ccc2nc(N(Cc3cccnc3)C(=O)c3ccc(Cl)cc3)sc2c1	x	x	x	n	n	x
COc1cc(-c2[nH]ncc2CN2CCc3sccc3C2)cc(OC)c1OC	n	n	u	14.6µM	10.3µM	n
COc1ccccc1NC(=O)CN1CCN(CC(=O)Nc2ccc(F)cc2)CC1	n	n	n	n	u	n
CC[C@]12c3[nH]c4cc(-c5ccco5)ccc4c3CCN1C(=O)[C@@H](CC(=O)NCCN1CCOCC1)C[C@@H]2C(=O)N1CCN(C(=O)c2ccco2)CC1	n	n	n	n	n	n
COc1cccc(Cn2c3ccc(NC(=O)CCc4ccc(F)cc4)cc3c(=O)n2C)c1	u	4.11µM	4.11µM	4.61µM	3.66µM	u
O=C(O)c1cccc(-c2nnn(Cc3ccccc3)n2)c1	n	n	n	n	n	n
COc1ccccc1/C=C/C(=O)Nc1cccc(S(=O)(=O)NC2=NCCCCC2)c1	n	n	n	u	u	n
O=C(COC(=O)c1ccccc1Br)Nc1cccnc1Cl	n	n	n	n	n	u
C=CCC1C=C(C)CC(CC=C)N1 (stereo not given)	n	n	n	n	n	n
COC(=O)c1ccc2c(c1O)C(=O)c1ccccc1C2=O	u	u	u	23.1µM	20.6µM	u
SMILES	HT1080-NT tox	HT1080 IDH1KD tx	KB-3-1 tox	TDP1 cell CPT	TDP1 cell noCPT	KB-V1 cytotox
Cc1ccc(/C=C(\C#N)C(=O)NCC2CCCO2)o1 (stereo not given)	u	u	u	n	n	n
COc1ccccc1OCCNC(=O)/C=C/c1ccc([N+](=O)[O-])cc1	n	n	n	n	n	14.6µM
CC(C)(C)NC(=O)Nc1nnc(-c2ccncc2)s1	x	x	u	x	x	n
COc1ccc(CC(=O)Nc2cccc(-c3nnc(-c4ccco4)o3)c2)cc1	n	n	n	7.3µM	7.3µM	u
c1ccc2[nH]c(-c3ccc4c(c3)OCO4)nc2c1	26µM	26µM	u	u	18µM	13µM
Cc1ccc2c(c1)N(C(=O)CCC(=O)NC1CCN(Cc3ccccc3)CC1)CC(C)O2 (stereo not given)	n	n	n	20.6µM	u	n
COc1ccc(CCNC(=O)CNC(=O)c2nn(-c3ccc(OC)c(OC)c3)c(=O)c3ccccc23)cc1OC	n	n	n	n	9.2µM	n
CC(=O)c1ccc(F)c(-c2cc(C)cc3c2OC(CNC(=O)C2CCCCN2C)C3)c1 (stereo not given)	x	x	x	n[9.04 µM]	u	x
Cc1ccc(SCC(=O)NC(=O)c2ccccc2Br)c(C)c1	n	n	n	n	n	n
CCOc1cc(CNCCO)cc(Br)c1OCc1ccccc1	21µM	u	u	18µM	16µM	u
O=C(Cc1ccccc1)N/N=C/c1ccc2cccc(O)c2n1	n	u	n	2.1µM	2.6µM	u
Oc1ccc(C=NNc2nc3ccccc3s2)c(O)c1	u	u	u	3.7µM	4.1µM	n
COCCn1c(SCC(=O)N2CCc3ccccc3C2)nc2cc(Cl)ccc2c1=O	n	n	u	u	14.6µM	1.84µM
OC(CN1CCCCC1)c1ccc2c3c(cccc13)CC2 (stereo not given)	n	n	n	n	n	n
COCCOC(=O)c1[nH]c2c(c1C)C(=O)CC(c1ccco1)C2 (stereo not given)	2.31µM	1.64µM	1.16µM	1.03µM	0.731µM	1.16µM
Cc1c(C(=O)OCc2ccccc2)[nH]c2c1C(=O)CC(c1ccco1)C2 (stereo not given)	u	1.3µM	0.581µM	0.82µM	0.92µM	u
O=C(COC(=O)c1cc(-c2ccc(Cl)s2)nc2ccccc12)NCc1ccco1	u	u	n	18µM	16µM	n
COc1cc(NC(=O)c2nn(C)c3c2CS(=O)(=O)c2ccccc2-3)cc(OC)c1	n	n	n	u	16µM	n
CCCCn1c(SCC(=O)NC2CC2)nnc1-c1ccncc1	n	n	n	n	n	n
CN(C)S(=O)(=O)c1cccc(NC(=S)N/N=C/c2cccc(O)c2)c1	n	n	n	u	n	n
O=C(c1ccccc1Cl)N1N=C(c2ccc(Br)cc2)CC1c1nc2ccccc2[nH]1 (stereo not given)	n	u	n	u	16.4µM	n
CCOC(=O)N1CCN(C(=O)Nc2sc3nc4n(c(=O)c3c2C)CCC(C)CC4)CC1 (stereo not given)	n	n	n	u	u	n
O=C(Nc1ccc(Cl)cc1)Nc1cc([N+](=O)[O-])ccc1F	n	n	n	n	n	n
Cc1nc(OCc2c(C)noc2C)c2ccccc2n1	n	n	n	n	n	n
Cc1cc([N+](=O)[O-])ccc1-c1ccc(C2Nc3ccccc3C(=O)N2O)o1 (stereo not given)	u	7.08µM	23.1µM	23.1µM	23.1µM	n

Bioassay records from PubChem BioAssay.
